Reference: PubChem BioAssay (NCATS)
Results filed as inconclusive are left out. Calls of active or inactive are those of the source. Calls follow the shape of the dose curve; as a rule, active = well fitted curve in the direction sought with a large enough effect; inconclusive = small, poorly fitted or top-dose-only effect, or another doubt; inactive = no such curve, though single readings can be large; an effect the other way counts as inactive or inconclusive.

Key:
[1] = Cell Viability - LYMP2-004 (AID 966); also: nearly all actives have a fitted effect of over 65% in size
Outline: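 Acute toxicity is scored as a concentration-dependent drop in intracellular ATP, quantified by luciferase luminescence, in human lymphoblastoid cells exposed to compound for 24 hr. AC50 derives from Hill-equation modelling.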

[2] = Cell Viability - LYMP2-009 (AID 968);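 also: series mostly up to about 92 µM; cells exposed to compound for 24 h at 37 °C; nearly all actives have a fitted effect of over 55% in size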
[3] = Cell Viability - LYMP2-011 (AID 969); also: nearly all actives have a fitted effect of over 60% in size
Outline: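 Acute toxicity is scored as a concentration-dependent drop in intracellular ATP of a human lymphoblastoid line after 24 hr treatment. Values are AC50s modeled with the Hill equation.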

[4] = Cell Viability - LYMP2-013 (AID 970);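 also: series mostly up to about 92 µM; cells exposed to compound for 24 h at 37 °C; nearly all actives have a fitted effect of over 55% in size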
Outline: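 Acute toxicity was measured in human lymphoblastoid cells (2500/well) exposed to compound titrations for 24 hr, with ATP luminescence (CellTiter-Glo) as read-out and AC50 fitted by Hill equation.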

[5] = Cell Viability - LYMP2-015 (AID 971); also: nearly all actives have a fitted effect of over 55% in size
Outline: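 Acute toxicity was scored as a concentration-dependent drop in intracellular ATP in lymphoblastoid cells after 24 hr compound exposure in complete medium. Detection used CellTiter-Glo luciferase luminescence.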

[6] = Cell Viability - LYMP2-017 (AID 972);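 also: series mostly up to about 92 µM; cells exposed to compound for 24 hours at 37 °C; nearly all actives have a fitted effect of over 55% in size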
Outline: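 Steps: plate 2500 lymphoblastoid cells per well; incubate 5 hr at 37 C; add compound across a concentration series and incubate 24 hr at 37 C; add CellTiter-Glo and read luminescence after 30 min at room temperature; fit Hill curves for AC50.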

[7] = Cell Viability - LYMP2-023 (AID 975)
Source text: NIH Chemical Genomics Center [NCGC]
NIH Molecular Libraries Screening Centers Network [MLSCN]
National Institutes of Environmental Health Sciences [NIEHS]
National Toxicology Program [NTP]
We have developed a 1536-well cell-based assay for quantitative high throughput screening (qHTS) against a number of cell lines to determine in vitro cytotoxicity of small molecules. This particular assay uses a human lymphoblastoid cell line (LYMP2-023) purchased from Coriell Institute for Medical Research.
NCGC Assay Protocol Summary:
The CellTiter-Glo luminescent cell viability assay (Promega) is a homogeneous method to measure the number of viable cells in culture. The end point readout of this assay is based on quantitation of intracellular ATP, an indicator of metabolic activity, using the luciferase reaction. […]
Using the CellTiter-Glo luminescent cell viability assay, the amount of cellular ATP was measured in the lymphoblastoid cell line with complete culture medium following compound treatment for 24 hours. […] Library compounds were measured for their ability to cause acute toxicity in the cell line, as reflected by a decrease in intracellular ATP levels, in a concentration-dependent manner. […] AC50 values were determined from concentration-response data modeled with the standard Hill equation. […]
8. Detection; Luminescence; Viewlux plate reader […]

[8] = Cell Viability - LYMP2-025 (AID 976);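 also: series mostly up to about 92 µM; cells exposed to compound for 24 h at 37 °C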
Outline: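 In qHTS format, LYMP2-025 lymphoblastoid cells in complete culture medium received compound for 24 hr; ATP-based CellTiter-Glo signal gave viability, with AC50 derived by Hill equation.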

[9] = Cell Viability - LYMP2-002 (AID 977);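 also: series mostly up to about 92 µM; compound exposure lasted 24 h at 37 °C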
Outline: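 Cytotoxicity is scored as concentration-dependent loss of cellular ATP in a human lymphoblastoid line after 24 hr compound treatment at 37 C. AC50 is obtained by modelling concentration-response data with the Hill equation.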

[10] = Cell Viability - LYMP2-006 (AID 978); also: series mostly up to about 92 µM; nearly all actives have a fitted effect of over 60% in size
Outline: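 Concentration-dependent loss of intracellular ATP in a human lymphoblastoid line after 24 hr treatment at 37 C was measured by CellTiter-Glo luminescence, with AC50 values obtained from standard Hill-equation modelling.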

Measured: outcome

C[C@@H]1C[C@H]2[C@@H]3CCC4=CC(=O)C=C[C@]4(C)[C@@]3(F)[C@@H](O)C[C@]2(C)[C@@]1(O)C(=O)CO
inactive: all assays above
